# From PubChem BioAssay AID1508642 (National Center for Advancing Translational Sciences (NCATS), 2021)
# Hit rate of the full screen: of about 43,000 compounds, about 200 (0.47%) were called active. Roughly 12% stayed inconclusive and do not appear here. This is one part of a sample in which actives are shown more often than they occur. Calls follow the shape of the dose curve; as a rule, active = well fitted cell-killing curve with a large enough effect; inconclusive = small, poorly fitted or top-dose-only effect, or effect the other way; inactive = flat fitted curve, though single readings scatter.
# Assay: Cell viability qHTS assay in S16 Pmp22-F2sN cells; also: nearly all actives have a fitted effect of over 65% in size
# Conditions: S16 Pmp22-F2sN Schwann cells (luciferase reporters placed in the Pmp22 gene) viability, CellTiter-Glo, 24 h; series mostly up to 57.5 µM; activity change, negative = cytotoxicity: at the top concentration
# Text: Assay Provider: Jim Inglese Ph.D. National Center for Advancing Translational Science, National Institutes of Health, Rockville, MD CMT is a heterogeneous group of neurological disorders that affect approximately 1 in 2,500 people. In particular, the most common form of CMT, CMT1A is genetically linked to the duplication of the PMP22 gene which leads to Schwann cell overexpression, thus manifesting itself as a typical case of dose-sensitive diseases. To identify small molecule compounds that can mediate the expression of PMP22 we developed a phenotypic assay screening strategy by utilizing genome editing techniques to construct Schwann cell lines containing novel reporter technology to monitor the transcriptional or translational regulation of PMP22. For high sensitivity we use a bioluminescent reporter system embedded in the 3' UTR of the PMP22 gene (S16(c9) Pmp22-F2sN) to identify compounds that inhibit gene expression. […] We can further discriminate the effect of all transcriptionally active molecules on PMP22 translation or stability with an assay that incorporates a short NLuc peptide (HiBiT) at the C-terminus of expressed PMP22 (S16(f8) PMP22-HiBiT) allowing alpha complementation and luminescence detection of membrane-associated PMP22 protein. These assays were screened against the NCATS Sytravon Library Collection. Miniaturization of these assays to 1536-well plate format for quantitative high throughput screening (qHTS) yielded rich data sets immediately from the qHTS assay (S16(c9) Pmp22-F2sN), when compared with data from a cell viability assay (Cell TiterGlo) to identify compounds that decreased the output signals through cellular toxicity to streamline the selection process of actives for subsequent characterization using the HiBiT assay (S16(f8) PMP22-HiBiT).
# Cell viability assay in S16 Pmp22-F2sN cells PROTOCOL TABLE (format as described by Inglese J, Shamu CE and Guy RK. 2007) SEQUENCE No. (e.g., 1, 2, 3, etc.); […] (e.g., Cells, Incubation, Reagent, etc.); VALUE and DESCRIPTION. 1. Cells. Add 500-1,000 cells in 4 uL in growth media (DMEM High Glucose, No Phenol Red media + 10% heat-inactivated FBS + 1% Pen/Strep supplemented media) per well into Greiner 1536-well white/solid bottom high base, TC-treated plates. 2. Compounds. Library compounds and controls added at 23nL per well, transferred by Pin Tool. 3. Incubation. Incubate plates at 37C, 5% CO2, 95% RH for 24 h. 4. Reagent. Add 3uL CellTiter-Glo per well of Greiner 1536-well plates. 5. Incubation. Incubate plates at room temperature for 15 min., protect from light. 6. Detector. FLuc luminescence measured using CCD-based camera (Viewlux). NOTES (numbers refer to Sequence numbers above; values are from representative experiments) 6. Luminescence Read: Clear filter; Exposure = 1 sec, Gain = High, Speed = Slow, Binning = 2X REFERENCES: 1. Inglese J, Shamu CE and Guy RK, Reporting data from high throughput screening of small molecule libraries, Nature Chemical Biology, 2007, 3(8): 438-441. doi.org/10.1038/nchembio0807-438 2. Yasgar A, Shinn P, Jadhav A, Auld DS, Michael S, Zheng W, Austin CP, Inglese J and Simeonov A, Compound Management for Quantitative High-Throughput Screening. J. Assoc. Lab. Auto., 2008, 13: 79-89. doi: 10.1016/j.jala.2007.12.004
# % is scaled to controls: 0 for no effect and ±100 for the full control effect; potency is read from the fitted curve at half-maximal effect.
SMILES,"activity change, negative = cytotoxicity",Potency
CC(NC(=O)CCc1cn(Cc2ccccc2Cl)c2ccccc12)c1ccccc1 (configuration not stated),-3.26% (inactive),–
COc1ccc(CN2CCc3nc(Nc4ccccc4)ncc3C2)c(OC)c1OC,-0.963% (inactive),–
COc1ccc(-c2onc(C)c2C)cc1S(=O)(=O)NCC1CCN(Cc2cccc(F)c2)CC1,-24.7% (inactive),–
CCCCCn1c(CCNC(=O)c2ccc(F)cc2)nc2ccccc21,-24.8% (inactive),–
COc1cccc(CNC(=O)c2ccc3c(c2)N(Cc2ccc(C(F)(F)F)cc2)C(=O)c2ccccc2S3)c1OC,-5.25% (inactive),–
Cc1c(-c2cccc(NC(=O)C(C)(C)C)c2)nc2ncccn12,9.29% (inactive),–
O=C(NCCS(=O)(=O)N1CCN(c2ccc(F)cc2)CC1)c1ccccc1Br,-9.89% (inactive),–
Cc1ccc2[nH]c3c(=O)n(CC(=O)NC(C)C)ncc3c2c1,17.3% (inactive),–
COc1ccc(NC(=O)CN2C(=O)COc3ccc(S(=O)(=O)N4CCOCC4)cc32)cc1,19.3% (inactive),–
Cc1cc(C)c2oc(C(=O)Nc3ccc(S(=O)(=O)N4CCCCCC4)cc3)cc(=O)c2c1,11.6% (inactive),–
Cc1ccccc1NC(=O)Cn1c(=O)n(Cc2ccco2)c(=O)c2ccc(C(=O)NC3CCCC3)cc21,7.6% (inactive),–
CC1CCCCN1CC(=O)N1CCCc2c1c(=O)oc1ccc(OCc3ccccc3)cc21 (configuration not stated),0.438% (inactive),–
CCc1ccccc1NC(=O)Cc1ccc(NC(=O)N2CCCCc3ccccc32)cc1,14.9% (inactive),–
CC(=O)N1CCCc2cc(S(=O)(=O)N3CCCC(C(=O)NCc4ccc(Cl)cc4)C3)ccc21 (configuration not stated),-24.1% (inactive),–
CCN(CC)S(=O)(=O)c1ccc2c(c1)N(CC(=O)NCc1ccccc1)C(=O)CS2,3.95% (inactive),–
Cc1ccc(-c2nc(Cn3c(=O)cc(-c4ccccc4)c4c(C)nn(C)c43)c(C)o2)cc1,0.847% (inactive),–
Cc1cccc(-n2ccnc2SCC(=O)Nc2cccc3ccccc23)c1C,-23% (inactive),–
O=C(NCC12CC3CC(CC(C3)C1)C2)c1cc2nc(-c3ccccc3)cc(C(F)(F)F)n2n1,14.3% (inactive),–
Cc1ccc(OCC(=O)Nc2ccc(Cl)c(-c3nc4ccccc4[nH]3)c2)cc1C,-0.793% (inactive),–

SMILES,"activity change, negative = cytotoxicity",Potency
Cc1ccc(-c2nc(S(=O)(=O)c3ccc(C)cc3)c(N3CCCCCC3)o2)cc1,-18.3% (inactive),–
COc1ccccc1CNC(=O)c1ccc(CS(=O)c2ccccc2Cl)o1 (configuration not stated),-6.85% (inactive),–
CCOc1ccc(N(Cc2ccccc2)C(=O)c2nc(SCC)ncc2Cl)cc1,-13.1% (inactive),–
Cc1ccc2nc(CN3CCN(S(=O)(=O)c4ccc(C)c(C)c4)CC3)oc2c1,10.1% (inactive),–
COc1cccc(CNC(=O)Cn2c(=O)c3cccn3c3ccc(F)cc32)c1OC,-1.88% (inactive),–
CCc1cccc(NC(=O)CCNS(=O)(=O)c2cccc3nonc23)c1,5.94% (inactive),–
CCCCN(CC)CCCNC(=O)c1nn(C)c2c1CSc1ccccc1-2,-3.98% (inactive),–
O=C(CN1CCN(Cc2ccc(Cl)cc2)C1=O)NCc1ccc(F)cc1,1.11% (inactive),–
CCc1nn(CC(=O)N2CCN(c3ccc(Cl)cc3)CC2)c(=O)c2cc3occc3n12,1.57% (inactive),–
COc1cc(C(=O)N2CCN(C(=O)COc3cccc(C)c3)CC2)cc(OC)c1OC,8.68% (inactive),–
COc1ccc(CC(=O)NCCc2sc3nc(-c4ccc(OC)cc4)nn3c2C)cc1,-14.4% (inactive),–
O=C(CCc1nc(CN2CCN(S(=O)(=O)c3ccc(Br)cc3)CC2)no1)N1CCCCC1,-20.1% (inactive),–
CCOC(=O)C1CCN(S(=O)(=O)c2ccc3c(c2)N(C)C(=O)CC(=O)N3C)CC1,9.53% (inactive),–
COc1cc(CNC(=O)c2cc3n(n2)CCCN(Cc2cccc(F)c2)C3=O)cc(OC)c1OC,4.68% (inactive),–
CC1CCN(C(=O)Cn2c(=O)n(-c3ccc(Cl)cc3)c(=O)c3c4c(sc32)CCC4)CC1,16.3% (inactive),–
Cc1ccc2c(=O)c(C(=O)c3cccc(Cl)c3)cn(CC(=O)NCc3ccccc3)c2n1,–,10 µM (active)
COc1cc(OC)cc(C(=O)Nc2c(C(=O)Nc3ccc(F)cc3)oc3ccccc23)c1,-0.156% (inactive),–
O=C(COc1ccccc1)OCc1cc(=O)n2nc(-c3cccs3)sc2n1,0.234% (inactive),–
CSCCC(NS(=O)(=O)c1ccc2c(c1)oc(=O)n2C)C(=O)NCc1ccccc1 (configuration not stated),11.7% (inactive),–

SMILES,"activity change, negative = cytotoxicity",Potency
CCN(CCCNC(=O)c1cc2cc3cc(OC)ccc3nc2s1)c1ccccc1,-0.951% (inactive),–
COc1cn(CC(=O)Nc2cccc(C)c2C)c(CN2CCCCC2)cc1=O,-2.31% (inactive),–
COc1cc(C(=O)N(Cc2ccc(C(C)C)cc2)C2CCS(=O)(=O)C2)cc(OC)c1OC (configuration not stated),-17.4% (inactive),–
O=C(Nc1nnc(C2CC(=O)N(c3ccc(Cl)cc3)C2)s1)c1ccco1 (configuration not stated),-14% (inactive),–
CC(C)CC(NS(=O)(=O)c1ccc2c(c1)oc(=O)n2C)C(=O)NCc1ccccc1Cl (configuration not stated),-2.2% (inactive),–
CNC(=O)CN1C(=O)c2cccnc2Sc2ccccc21,0.0311% (inactive),–
Cc1ccc(CSc2oc(-c3cccs3)nc2S(=O)(=O)c2ccc(C)cc2)cc1,17.9% (inactive),–
Cc1onc(-c2ccc(F)cc2F)c1C(=O)Nc1cccc(C(F)(F)F)c1,-0.762% (inactive),–
CCOc1cc(C2C(C(=O)Nc3ccc(OC)cc3)=C(C)Nc3nc(SC)nn32)ccc1O (configuration not stated),-26.7% (inactive),–
Cc1ccc(-c2cc(-c3coc4ccccc4c3=O)c3c(n2)-c2cc(Cl)ccc2OC3)cc1,12% (inactive),–
COc1ccccc1CNC(=O)NCc1noc2ccc(C)cc12,-2.92% (inactive),–
CCCCN(C)c1nnc(NC(=O)Nc2ccc(Br)c(C)c2)s1,7.82% (inactive),–
CCOc1ccc(NC(=O)CCC(=O)N2CC(C)Oc3ccc(C)cc32)cc1 (configuration not stated),6.01% (inactive),–
CCOC(=O)C1CCN(c2csc3ccc(C)cc3c2=O)CC1,3.59% (inactive),–
CC1=C(C(=O)Nc2ccccc2)C(c2ccc(C)cc2)n2nc(SCc3ccccc3C)nc2N1 (configuration not stated),3.66% (inactive),–
COc1ccc(CCNC(=O)CCCn2c(=O)c3ccccc3n(Cc3ccc(F)cc3Cl)c2=O)cc1OC,-1.56% (inactive),–
COc1cccc2cc(-c3nc(Cl)c4c5c(sc4n3)CC(C)CC5)c(=O)oc12 (configuration not stated),6.33% (inactive),–
CCOc1ccc(C2C(C(=O)Nc3ccc(Cl)cc3)=C(C)Nc3nc(C(F)(F)F)nn32)cc1 (configuration not stated),-26.8% (inactive),–
COCCN(Cc1ccco1)C(=O)Cn1ncc2c([nH]c3ccccc32)c1=O,0.904% (inactive),–
